Screening data deposited in PubChem by National Center for Advancing Translational Sciences (NCATS).
DT40 TDP1 CPT: DT40-hTDP1 cell growth loss with CPT. chicken DT40 Tdp1-/-;hTDP1 cells + 20 nM CPT, ATP luminescence, 48 h. Potency, µM (top dose mostly 46.2 µM), most hits filed as inhibitors. 420,000 compounds, 12% hits. AID 686979; further: nearly all actives have a fitted effect of over 55% in size
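Chicken DT40 Tdp1-/- cells stably complemented with human TDP1 were seeded at 400 cells/well in medium containing 20 nM camptothecin, exposed to pin-transferred compounds, and grown at 37 °C for at least 48 hr. Viability was read as ATP luminescence.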
TDP1 inh: inhibitors of human tyrosyl-DNA phosphodiesterase TDP1; Potency, µM (highest dose often 130 µM), actives largely listed as inhibitors; recombinant TDP1, AlphaScreen DNA substrate cleavage; AID 485290; Q9NUW8; 350,000 compounds, 0.28% hits; further: nearly all actives have a fitted effect of over 40% in size
Target sequence (Q9NUW8 whole entry, looked up): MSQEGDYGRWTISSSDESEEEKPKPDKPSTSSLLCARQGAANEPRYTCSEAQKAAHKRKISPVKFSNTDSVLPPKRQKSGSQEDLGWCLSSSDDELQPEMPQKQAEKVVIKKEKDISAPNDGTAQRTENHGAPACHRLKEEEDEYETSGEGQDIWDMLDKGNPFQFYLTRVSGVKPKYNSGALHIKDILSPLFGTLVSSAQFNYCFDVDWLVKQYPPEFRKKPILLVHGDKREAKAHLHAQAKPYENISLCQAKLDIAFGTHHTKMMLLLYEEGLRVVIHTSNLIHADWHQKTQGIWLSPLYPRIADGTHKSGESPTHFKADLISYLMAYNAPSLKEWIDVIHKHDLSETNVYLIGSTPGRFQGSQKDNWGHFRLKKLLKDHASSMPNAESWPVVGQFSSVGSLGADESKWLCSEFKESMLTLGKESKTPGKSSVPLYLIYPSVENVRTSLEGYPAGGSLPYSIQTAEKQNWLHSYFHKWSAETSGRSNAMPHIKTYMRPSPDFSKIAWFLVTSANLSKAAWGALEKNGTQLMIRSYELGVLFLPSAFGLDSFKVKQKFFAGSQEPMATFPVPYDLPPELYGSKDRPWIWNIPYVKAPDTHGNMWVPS
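Steps: enzyme plus compound, 15 min RT; add biotin/phosphotyrosine-FITC oligonucleotide (15 nM final), react 5 min; add donor/acceptor beads (10 ug/ml final), 10 min; read AlphaScreen. Tdp1 at 1 nM final.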
IL-1B inflam inh: inhibitors of inflammasome signaling (IL-1 beta secretion); AID 743279; THP-1 LPS/ATP IL-1B secretion, AlphaLISA, 16 h; active compounds read low; 360,000 compounds, 4.7% hits; activity change, % at 57.5 µM; in the data active means activity change below about -50%; inconclusive means mostly about -30% to -49%
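THP-1 cells pretreated 1 hr with compounds (up to 57.5 uM final), then stimulated with LPS (250 ng/mL final) plus ATP (1.25 mM final); secreted IL-1B measured by AlphaLISA after 16 hr, decreased signal indicating inhibition.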
HepG2 viability: counter-screen for TGF-b inhibitors: cytotoxicity in HepG2 cells. 410,000 compounds, 0.76% hits. Potency, µM (doses to about 46.1 µM), actives largely listed as cytotoxic. HepG2 CAGA-GFP viability, ATP luminescence, 18 h
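HepG2 CAGA-GFP cells (1000/well, DMEM with 1% FBS) received compound, then TGF-beta at 500 pg/mL final, and were incubated 18 hours at 37 degrees C. Viability was read by CellTiter-Glo luminescence. Media-only wells were set as complete cell-killing and DMSO as no toxicity.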
TGFb SMAD3 inh: blocks TGF-b signaling; HepG2 CAGA-GFP TGF-b/SMAD3 reporter, GFP fluorescence, 18 h; TGF-beta stimulated, 500 pg/mL final; 410,000 compounds, 1.2% hits; Potency, µM (doses to about 46.1 µM), usual class: inhibitors; further: nearly all actives have a fitted effect of over 65% in size
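Inhibition was scored as loss of TGF-beta-induced (500 pg/mL final, 18 hours, 37 degrees C) GFP in HEPG2 cells carrying a CAGA-GFP reporter, in DMEM with 1% FBS. Well GFP was summed per cell; Activity was normalised to unstimulated and stimulated DMSO wells, then concentration-response fitting.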
TDP1 cell noCPT: qHTS for Inhibitors of human tyrosyl-DNA phosphodiesterase 1 (TDP1): qHTS in cells in absence of CPT; DT40 Tdp1-/- hTDP1 cells, no CPT, ATP luminescence, 48 h; Potency, µM (doses to about 46.2 µM), actives largely listed as inhibitors; 420,000 compounds, 15% hits; further: nearly all actives have a fitted effect of over 55% in size
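A cellular qHTS used chicken DT40 cells lacking endogenous Tdp1 but carrying stably transfected human TDP1. Compounds were applied without camptothecin, and cell growth kinetics were judged by ATP-dependent luminescence after ≥48 hr.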
A number is an active result; i = inactive; ? = inconclusive; nt = no result shown; [ ] = remark or other dose. The list is not random: actives were taken first. Their share in the collection is about 19%. Unless noted, the call rests on the fitted dose curve; in most records, active means well fitted curve in the direction sought with a large enough effect; inconclusive means small, poorly fitted or top-dose-only effect, or another doubt; inactive means no such curve, though single readings can be large; an effect the other way counts as inactive or inconclusive.

SMILES	DT40 TDP1 CPT	TDP1 inh	IL-1B inflam inh	HepG2 viability	TGFb SMAD3 inh	TDP1 cell noCPT
Cc1c(Cc2ccccc2)c(=O)oc2cc(OCc3ccc(C(=O)O)cc3)ccc12	i	i	i	i	i	i
COCCNC(=O)C(c1ccco1)N(C(=O)Cn1nnc2ccccc21)c1cccc(C)c1C (stereo not drawn)	i	i	i	i	i	?
Cc1ccc(-c2cc(C(=O)N3CCN(c4ccc(O)cc4)CC3)c3ccccc3n2)cc1	?	i	i	i	?	?
COc1ccccc1N(C)S(=O)(=O)c1ccc(Cl)c(C(=O)NC2=NCCS2)c1	i	i	i	i	i	i
CCN(c1ccccc1)S(=O)(=O)c1cc(C(=O)Nc2ccc(Br)cc2)ccc1F	21µM	i	?	i	?	21µM
Cn1cccc1/C=N/NC(N)=S	?	i	i	i	i	21µM
Fc1ccc(/C=N/Nc2cc(N3CCOCC3)ncn2)cc1	i	i	i	i	i	i
COc1ccc2c(c1)[C@H]1[C@H](CO2)[C@H](c2ccccc2)[C@]2(C)C(=O)Nc3cc(Cl)ccc3C(=O)N12	?	nt	i	i	i	?
CC(C)(C)c1ccc(OCCC(=O)Nc2cccc(S(=O)(=O)NC3=NCCCCC3)c2)cc1	23µM	i	i	i	?	23µM
Cn1c(=O)c(C(=O)CCl)c(N)n(CC2CC2)c1=O	23µM	i	?	i	i	18µM
Clc1ccc(Cn2ncc3c(N4CCCCC4)ncnc32)c(Cl)c1	23.1µM	i	i	i	?	11.6µM
O=C(O)CSc1cc(NS(=O)(=O)c2ccc(Cl)cc2)c2ccccc2c1O	4.61µM	nt	-84.2	6.31µM	?	2.31µM
Cc1ccccc1C(=O)Nc1nnc(S(=O)(=O)N(C)Cc2ccc(Cl)cc2)s1	i	i	nt	i	?	i
Cc1ccc2oc(-c3cc(NC(=O)Cc4ccccc4)ccc3Cl)nc2c1	?	nt	nt	i	i	?
O=C(O)/C=C/C(=O)Nc1ccc(S(=O)(=O)N2CCCC2)cc1	i	i	i	i	i	?
CC(=O)c1ccc(-c2ccc(C(=O)N3CCC(C(N)=O)CC3)o2)cc1	i	nt	i	i	i	i
CC(=NNC(=O)c1ccccc1N)c1ccccc1O	5.2µM	nt	i	i	i	5.8µM
Cc1cc(F)ccc1NC(=O)CN1C(=O)CCc2cc(S(=O)(=O)N3CCOCC3)ccc21	i	i	nt	i	i	i
CC1(C)CC2CN(C(=O)Cc3ccccc3)C(C)(C2)C1 (stereo not drawn)	?	i	i	i	i	16µM
CC(C)(C)C1=C(C#N)C(c2ccncc2)C(C#N)=C(N)O1 (stereo not drawn)	18.4µM	i	i	i	i	29.1µM
Cc1c(Cl)ccc2sc(N3CCN(C(=O)c4ccco4)CC3)nc12	15µM	i	nt	i	?	12µM
CC(C)C(N)c1csc(Nc2nncc3ccccc23)n1 (stereo not drawn)	?	nt	i	i	?	16µM
Cc1ccc(C)c(NC(=O)CSc2nnc(CNC(=O)c3ccccc3)n2-c2ccccc2)c1	i	i	nt	i	i	i
CCOc1cc(/C=N/NC(N)=O)ccc1OC(=O)c1ccc(C)cc1	nt	i	nt	nt	nt	nt
Cc1ccccc1Cn1c(=N)n(CC(O)c2ccco2)c2ccccc21 (stereo not drawn)	18.4µM	i	-77.1	i	i	14.6µM
C[C@H]1CCC(=O)N([C@H](COc2ccccc2)Cc2ccccc2)CC1	18µM	nt	i	i	i	16µM
CC1=Nc2cc(C(=O)NCCc3ccc(Cl)cc3)ccc2Sc2c(C)ccc(C)c21	nt	i	nt	i	7.94µM	nt
